Results: PubChem BioAssay (NCI)
This is part of a sample that, as a whole, favours compounds with a hit. Of some 83,000 tested, about 20% had one in any assay.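 48-hour exposure, single concentration, 96-well plates; percent growth endpoint where 0 means no net growth. Active: below 10.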 The source made the active and inactive calls.

Columns and labels:
Test in all cases: NCI-60 one-dose screen, 48 h (100 = growth as untreated, 0 = no growth, -100 = all killed)
SK-MEL-2 melanoma = system: SK-MEL-2 melanoma
EKVX NSCLC = system: EKVX NSCLC
SN12C renal = system: SN12C renal
UO-31 renal = system: UO-31 renal
TK-10 renal = system: TK-10 renal
ACHN renal = system: ACHN renal
CAKI-1 renal = system: CAKI-1 renal
A498 renal = system: A498 renal
CCRF-CEM leukemia = system: CCRF-CEM leukemia
MOLT-4 leukemia = conditions: 10 µM unless noted
SR leukemia = conditions: 10 µM unless noted
RPMI-8226 leukemia = system: RPMI-8226 leukemia
OVCAR-8 ovarian = system: OVCAR-8 ovarian
OVCAR-5 ovarian = system: OVCAR-5 ovarian
OVCAR-4 ovarian = system: OVCAR-4 ovarian
SK-OV-3 ovarian = system: SK-OV-3 ovarian
IGROV1 ovarian = system: IGROV1 ovarian
OVCAR-3 ovarian = system: OVCAR-3 ovarian
HS 578T breast = system: HS 578T breast
NCI/ADR-RES ovarian = system: NCI/ADR-RES ovarian

Measured: growth

O=C(N/N=C/c1ccc(B(O)O)s1)c1[nH]c2ccc(Br)cc2c1-c1ccccc1
active: SK-MEL-2 melanoma; 10 µM unless noted -82.6% | EKVX NSCLC; 10 µM unless noted -98.8% | SN12C renal; 10 µM unless noted -79.4% | UO-31 renal; 10 µM unless noted -76.3% | TK-10 renal; 10 µM unless noted -93.2% | ACHN renal; 10 µM unless noted -100% | CAKI-1 renal; 10 µM unless noted -59.8% | A498 renal; 10 µM unless noted -88.3% | CCRF-CEM leukemia; 10 µM unless noted -16.5% | MOLT-4 leukemia -8% | SR leukemia -22.6% | RPMI-8226 leukemia; 10 µM unless noted 0.974% | OVCAR-8 ovarian; 10 µM unless noted -28.3% | OVCAR-5 ovarian; 10 µM unless noted -97.6% | OVCAR-4 ovarian; 10 µM unless noted -63.6% | SK-OV-3 ovarian; 10 µM unless noted -86.7% | IGROV1 ovarian; 10 µM unless noted -74.8% | OVCAR-3 ovarian; 10 µM unless noted -47.1% | HS 578T breast; 10 µM unless noted -25.7% | NCI/ADR-RES ovarian; 10 µM unless noted -33.9%

C/C(=N/O)c1ccc(NC(=O)CSc2nnc(-c3ccc4nc(-c5ccc(Cl)cc5)[nH]c4c3)o2)cc1
inactive: SK-MEL-2 melanoma; 10 µM unless noted 65.1% | EKVX NSCLC; 10 µM unless noted 99.8% | SN12C renal; 10 µM unless noted 28.8% | UO-31 renal; 10 µM unless noted 87.7% | TK-10 renal; 10 µM unless noted 121% | ACHN renal; 10 µM unless noted 77.3% | CAKI-1 renal; 10 µM unless noted 97% | A498 renal; 10 µM unless noted 158% | CCRF-CEM leukemia; 10 µM unless noted 32.5% | MOLT-4 leukemia 19.6% | SR leukemia 24% | RPMI-8226 leukemia; 10 µM unless noted 54.4% | OVCAR-5 ovarian; 10 µM unless noted 118% | OVCAR-4 ovarian; 10 µM unless noted 101% | SK-OV-3 ovarian; 10 µM unless noted 117% | IGROV1 ovarian; 10 µM unless noted 102% | OVCAR-3 ovarian; 10 µM unless noted 84.7% | HS 578T breast; 10 µM unless noted 12.7% | NCI/ADR-RES ovarian; 10 µM unless noted 101%
active: OVCAR-8 ovarian; 10 µM unless noted 1.29%

CC/C(=C(\c1ccc(O)cc1)c1ccc(OCCN(C)C(=O)CCOCCNC(=O)c2ccc3c(c2)CN([C@@H]2CCC(=O)NC2=O)C3=O)cc1)c1ccccc1
inactive: SK-MEL-2 melanoma; 1 µM 103% | SK-MEL-2 melanoma; 10 µM 101% | EKVX NSCLC; 1 µM 100% | EKVX NSCLC; 10 µM 89.1% | SN12C renal; 1 µM 91.3% | SN12C renal; 10 µM 95.7% | UO-31 renal; 1 µM 91.9% | UO-31 renal; 10 µM 89.9% | TK-10 renal; 1 µM 99% | TK-10 renal; 10 µM 88.5% | ACHN renal; 1 µM 103% | ACHN renal; 10 µM 106% | CAKI-1 renal; 1 µM 101% | CAKI-1 renal; 10 µM 94.5% | A498 renal; 1 µM 93.3% | A498 renal; 10 µM 89.6% | CCRF-CEM leukemia; 1 µM 24.5% | CCRF-CEM leukemia; 10 µM 26.1% | RPMI-8226 leukemia; 1 µM 99.1% | RPMI-8226 leukemia; 10 µM 93.9% | OVCAR-8 ovarian; 1 µM 103% | OVCAR-8 ovarian; 10 µM 77.6% | OVCAR-5 ovarian; 1 µM 93.4% | OVCAR-5 ovarian; 10 µM 79.5% | OVCAR-4 ovarian; 1 µM 109% | OVCAR-4 ovarian; 10 µM 96.1% | SK-OV-3 ovarian; 1 µM 82.7% | SK-OV-3 ovarian; 10 µM 87.9% | IGROV1 ovarian; 1 µM 70.4% | IGROV1 ovarian; 10 µM 53.6% | OVCAR-3 ovarian; 1 µM 93.7% | OVCAR-3 ovarian; 10 µM 105% | HS 578T breast; 1 µM 75.9% | HS 578T breast; 10 µM 69.3% | NCI/ADR-RES ovarian; 1 µM 106% | NCI/ADR-RES ovarian; 10 µM 102%

CCOc1ccccc1[C@H]1C(C(=O)c2ccc(Cl)cc2)C2(N[C@@H]1c1ccccc1)C(=O)Nc1ccccc12 (some centres not stated)
active: SK-MEL-2 melanoma; 10 µM unless noted -46.5% | EKVX NSCLC; 10 µM unless noted 9% | SN12C renal; 10 µM unless noted -77.8% | UO-31 renal; 10 µM unless noted 8.77% | ACHN renal; 10 µM unless noted 2.68% | CAKI-1 renal; 10 µM unless noted 8.88% | A498 renal; 10 µM unless noted -2.33% | MOLT-4 leukemia -26.4% | SR leukemia -38% | HS 578T breast; 10 µM unless noted 6.17% | NCI/ADR-RES ovarian; 10 µM unless noted -40.6%
inactive: TK-10 renal; 10 µM unless noted 36% | CCRF-CEM leukemia; 10 µM unless noted 12.1% | RPMI-8226 leukemia; 10 µM unless noted 10.9% | OVCAR-8 ovarian; 10 µM unless noted 28% | OVCAR-5 ovarian; 10 µM unless noted 14.5% | OVCAR-4 ovarian; 10 µM unless noted 17.7% | SK-OV-3 ovarian; 10 µM unless noted 26% | IGROV1 ovarian; 10 µM unless noted 17.9% | OVCAR-3 ovarian; 10 µM unless noted 25.5%

CC/C(=C(\c1ccc(O)cc1)c1ccc(OCCNC)cc1)c1ccccc1
inactive: SK-MEL-2 melanoma; 1 µM 95.1% | SK-MEL-2 melanoma; 10 µM 98.7% | EKVX NSCLC; 1 µM 98.9% | EKVX NSCLC; 10 µM 96.4% | SN12C renal; 1 µM 101% | SN12C renal; 10 µM 73.8% | UO-31 renal; 1 µM 90.2% | UO-31 renal; 10 µM 62.7% | TK-10 renal; 1 µM 91.2% | TK-10 renal; 10 µM 94.5% | ACHN renal; 1 µM 98.4% | ACHN renal; 10 µM 90.4% | CAKI-1 renal; 1 µM 98.9% | CAKI-1 renal; 10 µM 85.3% | A498 renal; 1 µM 104% | A498 renal; 10 µM 91.2% | CCRF-CEM leukemia; 1 µM 89.9% | CCRF-CEM leukemia; 10 µM 92.6% | RPMI-8226 leukemia; 1 µM 100% | RPMI-8226 leukemia; 10 µM 86.1% | OVCAR-8 ovarian; 1 µM 104% | OVCAR-8 ovarian; 10 µM 97.3% | OVCAR-5 ovarian; 1 µM 97.8% | OVCAR-5 ovarian; 10 µM 106% | OVCAR-4 ovarian; 1 µM 111% | OVCAR-4 ovarian; 10 µM 88.7% | SK-OV-3 ovarian; 1 µM 84.4% | SK-OV-3 ovarian; 10 µM 92.7% | IGROV1 ovarian; 1 µM 101% | IGROV1 ovarian; 10 µM 96.9% | OVCAR-3 ovarian; 1 µM 115% | OVCAR-3 ovarian; 10 µM 85.4% | HS 578T breast; 1 µM 94.8% | HS 578T breast; 10 µM 80.5% | NCI/ADR-RES ovarian; 1 µM 103% | NCI/ADR-RES ovarian; 10 µM 91.1%
